This is a sample that favours compounds with a hit; in the whole collection about 1.2% have one here.
CtBP-E1A blk: blocks the CtBP interaction with E1A | activity change, % (test concentration not listed) | AlphaScreen GST-E1A/His-CtBP binding, 1536-well; stronger effect = lower value | AID 651724 | actives 0.49% (n = 340,000)
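Protein mix (5X: 125 nM each GST-E1A, His-CtBP) was incubated with pinned compound 2 h at 37 deg C in dark, in 50 mM Tris pH 8.0 buffer with 300 mM NaCl. Glutathione donor and nickel acceptor beads followed; AlphaScreen signal read after 1 h.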
Akt phos inh: blocks phosphorylation of Akt. Neuro2A IGF-stimulated pAkt S473 HTRF, 20 min; stronger effect = lower value. activity change, % for hits at 50 µM. actives 0.32% (n = 360,000). AID 651550; in the data active means activity change below about -80%; inconclusive means mostly about -51% to -80%
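Neuro2A cells (4,500/well, DMEM with 0.5% FBS) were treated with compound at a single 50 µM final concentration, stimulated with 6 nM IGF for 20 min at 37 °C, and lysed. Phospho-Akt Ser473 was read by HTRF as 665/615 ratio ×10^4.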
CCT modulator: changes cytosolic chaperonin activity; purified chaperonin ATPase assay, HTRF ADP detection, 30 min; activity change, % (concentration not given with the values), hits read low; actives 0.3% (n = 360,000); AID 651819; in the data active means activity change below about -30%
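Nucleotide hydrolysis assay: TRiC at 20–40 nM final (set by batch activity) with 10 uM ATP, 30 min at 37 °C, in presence of 76 uM compound. Detection by competitive ADP HTRF, 30 min ambient.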
Six1-Eya2 blk: Six1/Eya2 interaction inhibition; AlphaScreen GST-Six1/His-Eya2 binding, biochemical; stronger effect = lower value; activity change, % (no concentration beside the values); actives 0.56% (n = 360,000); AID 651725
Target sequence (O00167 whole entry, looked up): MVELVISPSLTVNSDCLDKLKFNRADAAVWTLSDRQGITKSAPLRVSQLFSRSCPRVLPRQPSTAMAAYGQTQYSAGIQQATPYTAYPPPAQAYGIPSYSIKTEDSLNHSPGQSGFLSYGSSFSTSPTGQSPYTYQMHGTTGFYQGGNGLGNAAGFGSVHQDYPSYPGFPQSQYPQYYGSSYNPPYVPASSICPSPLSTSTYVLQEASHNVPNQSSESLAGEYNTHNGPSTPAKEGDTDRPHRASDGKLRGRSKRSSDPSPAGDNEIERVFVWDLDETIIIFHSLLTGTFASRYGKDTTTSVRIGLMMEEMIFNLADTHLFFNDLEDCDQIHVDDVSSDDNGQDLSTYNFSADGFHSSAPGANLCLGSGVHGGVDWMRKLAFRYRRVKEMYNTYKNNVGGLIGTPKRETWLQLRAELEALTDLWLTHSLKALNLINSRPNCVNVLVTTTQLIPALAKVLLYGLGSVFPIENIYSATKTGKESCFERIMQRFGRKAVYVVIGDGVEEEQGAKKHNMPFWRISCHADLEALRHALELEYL
Target sequence (Q15475 whole entry, looked up): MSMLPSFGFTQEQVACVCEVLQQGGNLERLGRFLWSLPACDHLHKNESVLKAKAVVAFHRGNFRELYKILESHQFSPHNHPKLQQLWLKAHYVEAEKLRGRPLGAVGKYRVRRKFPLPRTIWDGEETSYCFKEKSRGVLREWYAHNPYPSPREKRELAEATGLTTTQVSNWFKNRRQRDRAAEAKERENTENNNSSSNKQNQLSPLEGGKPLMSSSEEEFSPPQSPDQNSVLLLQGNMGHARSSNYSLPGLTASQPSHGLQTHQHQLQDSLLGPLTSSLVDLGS
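AlphaScreen with GST-Six1 and His-Eya2 (5X mix: 250 nM and 500 nM), glutathione donor and nickel acceptor beads; buffer 50 mM Tris pH 8.0, 300 mM NaCl, 1 mM TCEP; 1 h at 37 C in the dark.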
Active calls of the source: *. Unless noted, no stated cut-off is given here; in the data, active means activity change below about -65%; inconclusive means mostly about -30% to -63%; inactive means weaker than that. On the % scale 0 is the no-effect control and ±100 the full control effect.

How did Oc1ccc(Br)cc1CNc1ccccn1 do in these assays?
CtBP-E1A blk: 3.6; Akt phos inh: inactive; CCT modulator: 0.1; Six1-Eya2 blk: -0.4

How did CCCC(=O)NC(c1ccccc1OC)c1ccc2cccnc2c1O (stereo not given) do in these assays?
CtBP-E1A blk: -83.7*; Akt phos inh: inactive; CCT modulator: -0.9; Six1-Eya2 blk: -88.2*

What do the screens show for `COc1ccc2nc(/N=C/c3c(C)[nH]n(-c4ccc(C)cc4)c3=O)sc2c1`?
CtBP-E1A blk: inconclusive; Akt phos inh: inactive; CCT modulator: -3.7; Six1-Eya2 blk: -75.6*

How did CC(C)NC(=O)c1sc2nc(-c3cccs3)cc(-c3cccs3)c2c1N do in these assays?
CtBP-E1A blk: 0.7; Akt phos inh: -93.6%*; CCT modulator: -0.4; Six1-Eya2 blk: 7.3

Results for CC(C)Oc1ccc(CC2CCC(=O)N(C)C2=O)cc1 (stereo not given) ?
CtBP-E1A blk: 2.6; Akt phos inh: inactive; CCT modulator: -1.9; Six1-Eya2 blk: 0.9

What do the screens show for `Cc1ccc(C)c(N2CCN(C(=O)C3CCCN(S(=O)(=O)c4c(C)[nH]c(=O)[nH]c4=O)C3)CC2)c1` (stereo not given)?
CtBP-E1A blk: -1.2; Akt phos inh: inactive; CCT modulator: 1.0; Six1-Eya2 blk: -9.2

How did Cc1ccc(Nc2nnc(SCC(=O)NCC3CCCO3)s2)cc1C (stereo not given) do in these assays?
CtBP-E1A blk: -77.5*; Akt phos inh: inactive; CCT modulator: 2.7; Six1-Eya2 blk: -68.2*

How did Cc1[nH]n(-c2ccccc2)c(=O)c1/C=N/NC(=O)c1ccc(O)cc1O do in these assays?
Akt phos inh: inactive; CCT modulator: 3.0; Six1-Eya2 blk: -90.7*

What do the screens show for `CCc1cccc2c(C(=O)CN3C(=O)NC4(CCc5ccccc54)C3=O)c[nH]c12` (stereo not given)?
CtBP-E1A blk: -2.9; Akt phos inh: inactive; CCT modulator: 0.1; Six1-Eya2 blk: -4.6

How did Cc1nn(CC(=O)NC2(C)CCS(=O)(=O)C2)c(C)c1S(=O)(=O)N(C)C (stereo not given) do in these assays?
CtBP-E1A blk: 2.9; Akt phos inh: inactive; CCT modulator: -2.2; Six1-Eya2 blk: 2.0

What do the screens show for `COc1ccc(-c2cc(C)no2)cc1S(=O)(=O)N1CCOc2ccccc21`?
CCT modulator: -81.1*; Six1-Eya2 blk: -2.8

How did COc1ccc(OCCCC(=O)Nc2cc([N+](=O)[O-])ccc2C)cc1 do in these assays?
CtBP-E1A blk: -1.5; Akt phos inh: inactive; CCT modulator: -43.9*; Six1-Eya2 blk: -0.7

Results for Cc1cccc(N(C(=O)CCC(=O)Nc2cc(C)on2)C(C(=O)NC2CCCC2)c2ccccc2)c1 (stereo not given) ?
CtBP-E1A blk: 22.8; Akt phos inh: inactive; CCT modulator: 2.1; Six1-Eya2 blk: 8.0

How did CCCNC(=O)N1CCN(Cc2ccco2)CC1 do in these assays?
CtBP-E1A blk: 0.0; Akt phos inh: inactive; CCT modulator: -62.6*; Six1-Eya2 blk: 2.4

Results for COc1ccc(N2CC(C(=O)N/N=C/c3c[nH]c4ccccc34)CC2=O)cc1 (stereo not given) ?
CtBP-E1A blk: -11.8; Akt phos inh: inactive; CCT modulator: -2.9; Six1-Eya2 blk: -2.9

How did C/C(=N\NC(=O)c1cccc2ccccc12)c1ccccn1 do in these assays?
CtBP-E1A blk: -91.9*; Akt phos inh: inactive; CCT modulator: -0.7; Six1-Eya2 blk: -90.8*

What do the screens show for `CCN(CC(=O)NCc1ccc(Cl)cc1)S(=O)(=O)c1ccc(NC(C)=O)cc1`?
Akt phos inh: inactive; CCT modulator: 1.2; Six1-Eya2 blk: -0.4

How did CC(C)(C)NC(=O)CCN(/N=C/c1ccncc1)C1=NS(=O)(=O)c2ccccc21 do in these assays?
CtBP-E1A blk: -82.1*; Akt phos inh: inactive; CCT modulator: 0.1; Six1-Eya2 blk: -67.9*

Results for COc1ccc2c(=O)c3ccccc3oc2c1 ?
CtBP-E1A blk: 7.8; Akt phos inh: inactive; CCT modulator: -0.5; Six1-Eya2 blk: 0.0

How did COc1ccccc1CNC(=O)CCNS(=O)(=O)c1ccc2c(c1)oc(=O)n2C do in these assays?
CtBP-E1A blk: 4.8; Akt phos inh: inactive; CCT modulator: 1.0; Six1-Eya2 blk: -0.8

Results for CSCCC(NC(=O)OCc1ccccc1)C(=O)O (stereo not given) ?
CtBP-E1A blk: 9.3; Akt phos inh: -104.4%*; CCT modulator: -0.3; Six1-Eya2 blk: 9.2

How did O=C(Oc1cncc(Cl)c1)c1ccco1 do in these assays?
CtBP-E1A blk: 0.6; Akt phos inh: inactive; CCT modulator: -1.6; Six1-Eya2 blk: -17.2

Results for CCOC(=O)C1CCN(C2=C(NS(=O)(=O)c3ccc(Cl)cc3)C(=O)c3ccccc3C2=O)CC1 ?
CtBP-E1A blk: -81.5*; Akt phos inh: inactive; CCT modulator: -0.6; Six1-Eya2 blk: inconclusive

How did C/C(=N\NC(=O)c1ccccc1OCc1ccc(F)cc1)c1ccccn1 do in these assays?
Akt phos inh: inactive; CCT modulator: -4.5; Six1-Eya2 blk: inconclusive

How did Cc1[nH]n(-c2ccccc2)c(=O)c1/C=N/Nc1nncc(-c2ccccc2)n1 do in these assays?
CtBP-E1A blk: -91.3*; Akt phos inh: inactive; CCT modulator: -0.9; Six1-Eya2 blk: -91.3*

What do the screens show for `O=S(=O)(NCC1CC1)c1cccc(S(=O)(=O)N2CCCC2)c1`?
CtBP-E1A blk: -1.2; Akt phos inh: -111.5%*; CCT modulator: -0.5; Six1-Eya2 blk: 14.4

Results for COc1ccc(O)c(/C=N/NC(=O)c2cccc(N3CCCC3=O)c2)c1 ?
CtBP-E1A blk: inconclusive; Akt phos inh: inactive; CCT modulator: -1.3; Six1-Eya2 blk: inconclusive

What do the screens show for `Cc1ccc(C(=O)N/N=C\C=C\c2ccc(Br)cc2)cn1`?
Akt phos inh: inactive; CCT modulator: -0.2; Six1-Eya2 blk: 1.1

How did COc1ccc(CC(=O)N(C)CC(=O)Nc2ccccc2SC)cc1 do in these assays?
CtBP-E1A blk: 3.3; Akt phos inh: inactive; CCT modulator: -45.7*; Six1-Eya2 blk: -0.3

Results for CC1(CCC#N)N=C(SCCC#N)N(c2ccccc2)C1=O (stereo not given) ?
CtBP-E1A blk: 1.4; Akt phos inh: -117.3%*; CCT modulator: -2.3; Six1-Eya2 blk: 4.5

How did Cc1ccc(C)c(S(=O)(=O)N2CCN(Cc3ccc(O)c4ncccc34)CC2)c1 do in these assays?
CtBP-E1A blk: -85.8*; Akt phos inh: inactive; CCT modulator: -0.1; Six1-Eya2 blk: -78.5*

How did CC(C)COCc1ccc(O)c2ncccc12 do in these assays?
CtBP-E1A blk: -90.9*; Akt phos inh: inactive; CCT modulator: -0.3; Six1-Eya2 blk: -79.4*

How did O=C(Oc1ccnc2cc(Cl)ccc12)N1CCCCCC1 do in these assays?
CtBP-E1A blk: 37.2; Akt phos inh: -95.9%*; CCT modulator: 1.8; Six1-Eya2 blk: 2.9

Results for O=C1CCc2cc(S(=O)(=O)Nc3cccc(F)c3)cc3c2N1CC3 ?
CtBP-E1A blk: 4.5; Akt phos inh: inactive; CCT modulator: 3.2; Six1-Eya2 blk: 5.4

How did CC(Oc1cccc2cccnc12)C(=O)N/N=C/c1ccccc1 (stereo not given) do in these assays?
CtBP-E1A blk: -17.4; Akt phos inh: inactive; CCT modulator: -1.0; Six1-Eya2 blk: -5.3

Results for Cn1cc(/C=N/NC(N)=S)c2ccccc21 ?
CtBP-E1A blk: 0.0; Akt phos inh: inactive; CCT modulator: -2.4; Six1-Eya2 blk: -10.7
